This note sets out measurements from PubChem BioAssay (NCI).

“And” between values parts separate entries of the source, which are not always exact repeats. Identical values can stand only once. This is part of a sample that, as a whole, favours compounds with a hit. Of some 79,000 tested, about 15% had one in any assay. More than one record can exist for a structure, and the calls need not agree. The source made the active and inactive calls. Rule as the data show it: active = growth inhibition above about 70%; inactive = the rest.

Test [1] is described as follows: NCI Yeast Anticancer Drug Screen. Data for the rad50 strain (AID 155).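 Also: 0% = growth of vehicle-only cultures of the same strain.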 Conditions: S. cerevisiae rad50 strain growth inhibition, stronger effect = higher value. The method, boiled down:
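Yeast carrying a defined DNA repair defect were exposed to test compounds, and growth was compared with vehicle-treated controls to give percent inhibition.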

Test [2] can be described thus: NCI Yeast Anticancer Drug Screen. Data for the mec2-1 strain (AID 157). The note with it: S. cerevisiae mec2-1 strain, stronger effect = higher value. The method, boiled down:
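Vehicle-treated cultures served as reference for growth inhibition of compound-exposed mec2-1 yeast.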

The nature of test [3]: NCI Yeast Anticancer Drug Screen. Data for the sgs1 mgt1 strain (AID 161).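 Also: 0% = growth of cultures given vehicle only.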 Conditions: S. cerevisiae sgs1 mgt1 strain, stronger effect = higher value. The method, boiled down:
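Inhibition of yeast growth, normalised to vehicle-treated controls, is reported for a strain bearing genetic alterations in DNA damage repair.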

The nature of test [4]: NCI Yeast Anticancer Drug Screen. Data for the cln2 rad14 strain (AID 165).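 Also: 0% = growth equal to vehicle treated cultures.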 Conditions: S. cerevisiae cln2 rad14 strain, stronger effect = higher value. The method, boiled down:
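Each compound was tested on cln2 rad14 yeast. Inhibition of growth was calculated against vehicle-exposed controls.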

A short description of test [5]: NCI Yeast Anticancer Drug Screen. Data for the bub3 strain (AID 167). The note with it: S. cerevisiae bub3 mutant strain, stronger effect = higher value. The method, boiled down:
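Compounds were applied to a genetically altered yeast strain carrying a cell-cycle control defect. Growth inhibition was scored against vehicle-treated controls.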

The nature of test [6]: NCI Yeast Anticancer Drug Screen. Data for the mlh1 rad18 strain (AID 175). The note with it: S. cerevisiae mlh1 rad18 strain growth inhibition, stronger effect = higher value. The method, boiled down:
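Vehicle-treated cultures served as the reference for growth inhibition in a yeast strain carrying DNA damage repair alterations exposed to each compound.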

Setting [7] is: at 5.0 µM (retest, dose inferred, filed as 0.5).
[8] abbreviates: at 50.0 µM (retest, dose inferred, filed as 5.0).

In the case of `CCCC(O)c1ccc(C)cc1` (centres undefined), the growth inhibition was 11% (inactive) and 1% (inactive) in test [1] (setting [7]); 20% (inactive) and 2% (inactive) in test [1] (setting [8]); 12.8% (inactive) and -26.4% (inactive) in test [1] (at 50.0 µM); 4% (inactive) and 3% (inactive) in test [2] (setting [7]); 21% (inactive) and -2% (inactive) in test [2] (setting [8]); 33.5% (inactive) and -6.65% (inactive) in test [2] (at 50.0 µM). The growth inhibition is 5% (inactive) and 0% (inactive) in test [3] (setting [7]); 33% (inactive) and -1% (inactive) in test [3] (setting [8]); 0.4% (inactive) and 15.7% (inactive) in test [3] (at 50.0 µM); 5% (inactive) and -1% (inactive) in test [4] (setting [7]); 10% (inactive) and 0% (inactive) in test [4] (setting [8]); -43.6% (inactive) and 18.9% (inactive) in test [4] (at 50.0 µM). The growth inhibition was -2% (inactive) and -3% (inactive) in test [5] (setting [7]); 98% (active) and -10% (inactive) in test [5] (setting [8]); -6.05% (inactive) and 14.9% (inactive) in test [5] (at 50.0 µM); 7% (inactive) and 5% (inactive) in test [6] (setting [7]); 21% (inactive) and 7% (inactive) in test [6] (setting [8]); 6.2% (inactive) and -10.3% (inactive) in test [6] (at 50.0 µM).
As to `Nc1ccc2c(n1)NCC/C2=N\Nc1ccccc1`, the growth inhibition in test [1] (setting [7]) was 1% (inactive); in test [1] (setting [8]) it was 72% (active); in test [1] (at 50.0 µM), 90.5% (active); in test [2] (setting [7]), -2% (inactive); in test [2] (setting [8]), 60% (inactive); in test [2] (at 50.0 µM), 78.3% (active). The growth inhibition in test [3] (setting [7]) was -4% (inactive); in test [3] (setting [8]) it was 69% (inactive); in test [3] (at 50.0 µM), 79% (active); in test [4] (setting [7]), -2% (inactive); in test [4] (setting [8]) it was 23% (inactive); in test [4] (at 50.0 µM), 60.9% (inactive). In addition, the growth inhibition in test [5] (setting [7]) was -5% (inactive); in test [5] (setting [8]), 91% (active); in test [5] (at 50.0 µM), 87.8% (active); in test [6] (setting [7]), 0% (inactive); in test [6] (setting [8]), 92% (active); in test [6] (at 50.0 µM), 98% (active).
Turning to `CC(=O)OC1CC2C(C)(C)C(=O)C=C[C@]2(C)C2CCC3(C)C(=CC(=O)C3c3ccoc3)[C@]12C` (some centres undefined), the growth inhibition is -4% (inactive) in test [1] (setting [7]); 40% (inactive) in test [1] (setting [8]); 65.4% (inactive) in test [1] (at 50.0 µM); -8% (inactive) in test [2] (setting [7]); 38% (inactive) in test [2] (setting [8]); 65.3% (inactive) in test [2] (at 50.0 µM). For the same molecule, the growth inhibition in test [3] (setting [7]) is -1% (inactive); in test [3] (setting [8]) it was 86% (active); in test [3] (at 50.0 µM), 87% (active); in test [4] (setting [7]), 19% (inactive); in test [4] (setting [8]) it was 52% (inactive); in test [4] (at 50.0 µM), 18.7% (inactive). For the same molecule, the growth inhibition is 7% (inactive) in test [5] (setting [7]); 58% (inactive) in test [5] (setting [8]); 56.9% (inactive) in test [5] (at 50.0 µM); -1% (inactive) in test [6] (setting [7]); 52% (inactive) in test [6] (setting [8]); 56.4% (inactive) in test [6] (at 50.0 µM).
As to `ClCCCN(CCCCl)c1ccc(C=Nc2cccc(Cl)c2)cc1`, the growth inhibition in test [1] (setting [7]) is 16% (inactive); in test [1] (setting [8]) it was 89% (active); in test [1] (at 50.0 µM), 91.3% (active); in test [2] (setting [7]), -4% (inactive); in test [2] (setting [8]), 8% (inactive); in test [2] (at 50.0 µM) it was -1.2% (inactive). Besides, the growth inhibition in test [3] (setting [7]) is 24% (inactive); in test [3] (setting [8]) it was 90% (active); in test [3] (at 50.0 µM) it was 92.8% (active); in test [4] (setting [7]), 8% (inactive); in test [4] (setting [8]), 88% (active); in test [4] (at 50.0 µM), 86.2% (active). Moreover, the growth inhibition in test [5] (setting [7]) was -4% (inactive); in test [5] (setting [8]), -14% (inactive); in test [5] (at 50.0 µM) it was -13% (inactive); in test [6] (setting [7]), 17% (inactive); in test [6] (setting [8]) it was 89% (active); in test [6] (at 50.0 µM), 78.5% (active).
Consider `O=[N+]([O-])c1ccc(Cl)c(C2CC(c3cccc4ccccc34)=Nc3ccccc3S2)c1` (centres undefined), for which the growth inhibition is 0% (inactive) in test [1] (setting [7]); 0% (inactive) in test [1] (setting [8]); 31.1% (inactive) in test [1] (at 50.0 µM); 0% (inactive) in test [2] (setting [7]); 2% (inactive) in test [2] (setting [8]); 83% (active) in test [2] (at 50.0 µM). In addition, the growth inhibition in test [3] (setting [7]) is 2% (inactive); in test [3] (setting [8]), 12% (inactive); in test [3] (at 50.0 µM), 30.6% (inactive); in test [4] (setting [7]) it was -1% (inactive); in test [4] (setting [8]), 0% (inactive); in test [4] (at 50.0 µM) it was 43.2% (inactive). Moreover, the growth inhibition in test [5] (setting [7]) is 2% (inactive); in test [5] (setting [8]), 7% (inactive); in test [5] (at 50.0 µM), 35.2% (inactive); in test [6] (setting [7]), -1% (inactive); in test [6] (setting [8]), 6% (inactive); in test [6] (at 50.0 µM), 58.3% (inactive).
For `CN(C)Cc1cc(CN(C)C)c(O)c(CN(C)C)c1`, the growth inhibition was 8% (inactive) in test [1] (setting [7]); 19% (inactive) in test [1] (setting [8]); -34.9% (inactive) and 40.3% (inactive) in test [1] (at 50.0 µM); 2% (inactive) in test [2] (setting [7]); 2% (inactive) in test [2] (setting [8]); -58.3% (inactive) and 59.9% (inactive) in test [2] (at 50.0 µM). The growth inhibition is 4% (inactive) in test [3] (setting [7]); 11% (inactive) in test [3] (setting [8]); 0.25% (inactive) and 2.75% (inactive) in test [3] (at 50.0 µM); -3% (inactive) in test [4] (setting [7]); -8% (inactive) in test [4] (setting [8]); -24.1% (inactive) and -31.1% (inactive) in test [4] (at 50.0 µM). For the same molecule, the growth inhibition in test [5] (setting [7]) is 14% (inactive); in test [5] (setting [8]) it was 39% (inactive); in test [5] (at 50.0 µM), -43.5% (inactive) and 65.3% (inactive); in test [6] (setting [7]), -6% (inactive); in test [6] (setting [8]), -9% (inactive); in test [6] (at 50.0 µM), -22.2% (inactive) and 48.1% (inactive).
In the case of `CCCCCCCCCCCCCC1=NCC(c2ccc3ccccc3c2)O1` (centres undefined), the growth inhibition is -4% (inactive) in test [1] (setting [7]); -13% (inactive) in test [1] (setting [8]); -1.9% (inactive) in test [1] (at 50.0 µM); -4% (inactive) in test [2] (setting [7]); -2% (inactive) in test [2] (setting [8]); 4.95% (inactive) in test [2] (at 50.0 µM). The growth inhibition in test [3] (setting [7]) was -4% (inactive); in test [3] (setting [8]), -23% (inactive); in test [3] (at 50.0 µM), -12.6% (inactive); in test [4] (setting [7]), -6% (inactive); in test [4] (setting [8]), -27% (inactive); in test [4] (at 50.0 µM) it was 10.3% (inactive). Besides, the growth inhibition in test [5] (setting [7]) was 1% (inactive); in test [5] (setting [8]), -6% (inactive); in test [5] (at 50.0 µM) it was -4.7% (inactive); in test [6] (setting [7]) it was -2% (inactive); in test [6] (setting [8]) it was -6% (inactive); in test [6] (at 50.0 µM), -1.95% (inactive).
For the molecule `CCCCCCCCCCCCCCCCOP(=O)(O)OCC(NC(C)=O)C(=O)O` (centres undefined), the growth inhibition in test [1] (setting [7]) is -2% (inactive); in test [1] (setting [8]), 100% (active); in test [1] (at 50.0 µM), 99.2% (active); in test [2] (setting [7]), 17% (inactive); in test [2] (setting [8]) it was 100% (active); in test [2] (at 50.0 µM), 99.5% (active). Moreover, the growth inhibition in test [3] (setting [7]) is 4% (inactive); in test [3] (setting [8]), 95% (active); in test [3] (at 50.0 µM), 99.3% (active); in test [4] (setting [7]), 37% (inactive); in test [4] (setting [8]), 99% (active); in test [4] (at 50.0 µM), 99.3% (active). The growth inhibition in test [5] (setting [7]) was 1% (inactive); in test [5] (setting [8]), 97% (active); in test [5] (at 50.0 µM) it was 99.5% (active); in test [6] (setting [7]), -1% (inactive); in test [6] (setting [8]), 99% (active); in test [6] (at 50.0 µM), 99.4% (active).
